# An excerpt weighted towards active compounds, which were near 2.7% of everything screened.
# H9c2 TAG inh: inhibitors of triacylglycerol accumulation; inhibition, % at 12.5 µM; H9c2 cells, Nile Red lipid (TAG) fluorescence; cells loaded with 200 µM oleic acid; 230,000 tested, 0.66% active; AID 651582;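 active = pattern-corrected inhibition of lipid staining of at least 50% with the nuclear-stain viability signal not falling by more than 50%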;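 also: 0% = DMSO wells and 100% = triacsin C control wells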
# MPTP block: blocks calcium-induced mitochondrial swelling | inhibition, % at 10 µM | AID 602449 | isolated mouse mitochondria, Ca2+ swelling absorbance, 30 min | 360,000 tested, 1.4% active;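 active = inhibition of 50% or more, scaled per plate between neutral and stimulator controls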;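 also: 0% = DMSO wells given calcium and 100% = 1 mM EGTA wells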
# NadD inh: blocks S. aureus nicotinate mononucleotide adenylyltransferase | 360,000 tested, 0.78% active | purified NadD enzyme, colorimetric absorbance read-out | inhibition, % at 20 µM | AID 602399; in the data active = inhibition above about 26%
# aDG glyco up: alpha-DG glycosylation activation. Pro5-aDG cells, alpha-DG glycosylation AlphaScreen (IIH6); 0% Pro5, 100% B10-LARGE cell signal. activation, % at 10 µM. 360,000 tested, 0.22% active. AID 624168;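 active = activation of at least 8% versus controls, or a plate z-score of at least 8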;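 also: Pro5 are CHO cells carrying HIG-tagged alpha-DG that lacks glycosylation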
# NadD conf: NadD (S. aureus) inhibition, single concentration confirmation. 2,000 tested, 13% active. AID 624309. inhibition, % at 20 µM. purified S. aureus NadD, colorimetric enzyme assay. shares compounds with NadD inh; in the data active = inhibition mostly above about 42%, no sharp cut-off; inactive = mostly below about 42%
# * = called active by the depositor; · = not tested or not shown; ! = not confirmed by another sample.
SMILES,H9c2 TAG inh,MPTP block,NadD inh,aDG glyco up,NadD conf
O=c1cc(-c2ccc(OCc3ccccc3)cc2)oc2cc(OCc3ccccc3)cc(OCc3ccccc3)c12,-4,0,42*,0,13
NNC(=O)c1oc2nc(-c3ccccc3)cc(-c3ccccc3)c2c1N,·,1,31*,0,12
CC(C)(C)NCCOCCOc1ccc(Cl)cc1C(C)(C)C,·,0,-4,1,·
Cc1cccc(N2CC(C(=O)Nc3nnc(SCCC4OCCO4)s3)CC2=O)c1 (configuration not stated),0,-1,41*,0,19
CCC/C(C)=N/NC(=O)c1ccccc1O,·,0,-2,0,·
CCOc1ccc(CCN2C(=O)C(=O)N([C@@H](Cc3ccccc3)CN3CCC[C@H]3CN3C(=O)C(=O)NC[C@@H]3CC(C)C)C[C@@H]2Cc2ccc(O)cc2)cc1,·,-3,30*,0,31
OCCCn1c(C2CCCN2c2nc(-c3ccc(F)cc3)cs2)nc2cc(Cl)c(N3CCCCC3)cc21 (configuration not stated),49,1,33*,0,5
COc1ccc(NC(=O)CN2C(=O)COc3ccc(S(=O)(=O)N4CCCCC4)cc32)c(OC)c1,·,-2,-3,0,·
CC1CCCCN1c1nnc(NC(=O)c2cc(-c3ccc(Br)cc3)on2)s1 (configuration not stated),-2,0,31*,0,10
CC(=O)c1c(C)[nH]c(C(=O)OCC(=O)NCc2cccs2)c1C,-2,1,-1,0,·
Cc1sc2ncnc(N3CCCCC3)c2c1C,·,1,-2,0,·
CS(=O)(=O)Nc1ccc(C(=O)N2CC(=O)Nc3ccccc32)cc1,8,0,-6,0,·
COc1ccc2nc(NCc3ccccc3)[nH]c2c1,·,1,0,0,·
O=C(NCc1ccncc1)c1ccc(OCc2ccccc2)cc1,-1,1,-7,0,·
NC(CCc1ccccc1)c1csc(Nc2ccc(C(=O)NCCO)cc2)n1 (configuration not stated),10,0,1,0,·
Cc1ccc(OCCNC(=O)[C@H]2O[C@@H](n3ccc(N)nc3=O)[C@H](O)[C@@H]2O)cc1C,·,-3,-1,0,·
CCCCC[C@@H](C)N1C[C@H](COCc2ccccc2)Oc2cc(N3CC[C@H](N(C)C)C3)ccc2S1(=O)=O,·,4,2,0,·
COc1ccc(/C=C/C(=O)NC(=S)NNC(=O)[C@H]2C[C@@H]2c2ccccc2)cc1OC,·,6,59*,0,13
Nc1cc2c(cc1Br)-c1ccccc1C2=NO,4,3,-2,2,·
CSc1nc(-c2cccs2)c(C#N)c(=O)[nH]1,6,5,3,0,·
CN(Cc1ccc(Cl)c(Cl)c1)C(C(=O)NCc1ccccc1)c1ccc(C(F)(F)F)cc1 (configuration not stated),·,10,·,0,·
Cc1cccc(/C=N/NC(=O)c2cc(-c3cccnc3)nc3c2c(C)nn3-c2ccccc2)c1,·,4,37*,0,7
CCc1ccc(C(=O)CSc2nc3cc(S(=O)(=O)N4CCOCC4)ccc3n2CC)cc1,·,0,4,0,·
O=C(NC(Cc1c[nH]c2ccccc12)C(=O)N/N=C/c1cccc2ccccc12)c1cccs1 (configuration not stated),-9,1,37*,0,25
O=C(CSc1nnc(Cc2csc(Nc3cccc(Cl)c3)n2)o1)N1CCc2ccccc21,·,-8,57*,0,19
SMILES,H9c2 TAG inh,MPTP block,NadD inh,aDG glyco up,NadD conf
COc1ccccc1NS(=O)(=O)c1cc(NC(=O)Nc2ccccc2)ccc1N1CCCCC1,·,30,35*,0,24
COc1cc2c(C#N)c(N3CCc4ccccc4C3)nc(N)c2c(N)n1,16,1,42*,0,-3
N#Cc1ccccc1OCC(=O)NCC(c1ccc(F)cc1)N1CCOCC1 (configuration not stated),-11,1,-2,0,·
CCNc1ccc(Br)cc(C(=O)/C=C/c2ccc(Cl)cc2Cl)c1=O,·,13,39*,0,11
C=CCOc1ccc(C2/C(=C(/O)c3ccc4c(c3)CC(C)O4)C(=O)C(=O)N2CCCN2CCOCC2)cc1 (configuration not stated),-7,0,29*,0,36
Nc1c(S(=O)(=O)c2ccccc2)c2nc3ccccc3nc2n1/N=C/c1ccco1,·,1,37*,1,4
NC(COCc1ccccc1)c1csc(Nc2ccc(S(N)(=O)=O)cc2)n1 (configuration not stated),-8,1,-2,0,·
O=C(/C=C/c1cccs1)Nc1ccc(N2CCOCC2)c(S(=O)(=O)Nc2cc(Cl)ccc2Cl)c1,·,5,34*,0,16
O=C1N=c2ccccc2=C1c1sc(Nc2cccc(O)c2)nc1O,·,2,16,0,·
O=C(Cc1ccccc1)Nc1ccc(N2CCCC2)cc1,9,0,41*,0,17
COc1ccc2c(c1)N(C)/C(=C1/SC(=NCc3ccccc3)N(c3ccccc3)C1=O)S2,-15,1,31*,0,17
COc1ccc2c(c1)c(-c1csc(N)n1)c(C)n2C,4,1,1,2,·
Brc1ccc(-c2ccc(/C=N/Nc3nncc(-c4ccccc4)n3)o2)cc1,28,3,29*,0,9
Cc1nc(SCC(=O)NCCN2C(=O)CSC2=O)nc(C)c1C,7,0,-5,0,·
COc1ccc(NC(=O)COC(=O)C2CCN(S(=O)(=O)c3cccs3)CC2)cc1OC,18,-1,-5,0,·
FC(F)(F)c1cccc(NC(=S)N2CCN(c3cccc(C(F)(F)F)c3)CC2)c1,0,22,0,0,·
CCC(=O)N1CC2(CC(c3cccc(NC(=O)CC(c4ccccc4)c4ccccc4)c3)=NO2)C[C@H]1C(N)=O (some centres not stated),17,-2,-7,0,·
COc1cccc(-c2cc(C(=O)Nc3cccnc3Cl)no2)c1,·,-1,2,0,·
CCc1cc2c(=O)nc3n(c2s1)Cc1ccccc1/C3=C(/O)c1ccc(F)cc1,6,4,36*,0,10
CCCc1cc(=O)[nH]c(SCc2ccc(Cl)cc2)n1,-3,1,2,0,·
CC1(C)CC(=O)C2=C(C1)OC1=C(C(=O)CC(C)(C)C1)C2c1cc([N+](=O)[O-])cc([N+](=O)[O-])c1O,·,1,1,0,·
COc1ccc(OCCC(=O)OCC(=O)Nc2cccc(S(=O)(=O)N3CCCCC3)c2)cc1,10,0,-2,0,·

# Screening data deposited in PubChem BioAssay by Sanford-Burnham Center for Chemical Genomics.
